Among the data in PubChem BioAssay AID624296 (National Center for Advancing Translational Sciences (NCATS), 2012) are Potency values, retold here.

In all, about 350,000 compounds went through this assay and about 9,900 (2.8%) were called active. Entries that show only a call come without a potency. Another 15% or so got no clear call; they are omitted. This is one part of a sample in which actives are shown more often than they occur. Calls come from the whole dose curve; as a rule, active = well fitted activation curve with a large enough effect; inconclusive = small, poorly fitted or top-dose-only effect; inactive = no such curve, though single readings can be large or run the other way.
Potency is the fitted concentration of half-maximal effect.

The nature of this assay: A quantitative high throughput screen for small molecules that induce DNA re-replication in MCF 10a normal breast cells. Note: nearly all actives have a fitted effect of over 50% in size. Conditions: MCF 10A DNA re-replication, Hoechst nuclear intensity, 48 h; series mostly up to 46.1 µM. The source says: H Molecular Libraries Probe Production Network [MLPCN]
NIH Chemical Genomics Center [NCGC]
Assay Provider: Melvin DePamphilis, NICHD, NIH
Eukaryotic cells normally restrict genome duplication to once per cell division. When this process is aberrant, DNA re-replication occurs when cells reinitiate DNA replication before the first round of replication is complete. DNA re-replication induces the DNA damage response, arrests cell proliferation, and triggers apoptosis. The cell cycle components cyclin A, Cdt-1, Cdc6 and geminin are critical regulators of this process and their misregulation results in DNA re-replication in normal and cancer cells. To identify compounds that induce re-replication in normal cells, an image-based assay was used to measure DNA content of nuclei, as detected by the fluorescent DNA binding dye, Hoechst. Cell nuclei were imaged by a fluorescence scanning plate imager and compounds that induce DNA re-replication were identified by the increase of nuclei with elevated fluorescence intensity
For screening, 250 cells in 5 uL/well were dispensed into black clear 1536-well plates (Aurora) using a solenoid-based dispenser. Following transfer of 23 nL compound or DMSO vehicle by a pin tool, the plates were incubated 48 hr at 37 C and 5% CO2. After addition of 1 uL/well Hoescht stain, the plates were incubated 40 min at 37 C, 5% CO2 and total intensity of fluorescent objects (nuclei) were enumerated by an Acumen Explorer Ex3 (TTP LabTech) fluorescence scanning plate imager (405 nm excitation, 500-530 nm emission).
Keywords: NIH Roadmap, MLPCN, MLI, MLSMR, qHTS, NCGC, DNA replication, cancer
As to `O=C(Nc1ccc(CN2CCOCC2)cc1)c1cc(Cl)ccc1Cl`, the Potency result is “inactive”.

For the compound `CCN(CC)c1ccc(/C=N/Nc2nc(C)cc(=O)[nH]2)cc1`, the Potency entry was “inactive”.

In the case of `Cc1cccc2c1N(CC(=O)OC(C)C)C(=O)C2=O`, the Potency result was “inactive”.

Turning to `CCc1nnc(NC(=O)c2cc(S(=O)(=O)N3CCN(CC)CC3)ccc2Cl)s1`, the Potency entry is “inactive”.

In the case of `CCOC(=O)[C@H]1[C@H]2COc3ccc(C)cc3[C@@H]2N2C(=O)CN(Cc3ccc(F)cc3)C(=O)[C@@]12C`, the Potency entry is “inactive”.

`Cc1ccc(NC(=O)c2cc3ccccc3o2)cc1`: the Potency entry is “inactive”.

As to `Cc1cc(C)c[n+](-c2nc3ccccc3nc2[N-]S(=O)(=O)c2cccs2)c1`, the Potency result was “inactive”.

In the case of `Cc1ccc(-c2n[nH]c(=S)n2/N=C/c2cc3c(cc2[N+](=O)[O-])OCO3)cc1`, the Potency result was “inactive”.

With `COc1ccc(OC)c(Cc2cnc3nc(N)nc(N)c3c2C)c1`, the Potency result is “inactive”.

In the case of `COc1ccccc1N1CCN(C(=O)C2Cc3ccccc3CN2C(=O)c2ccco2)CC1` (configuration not stated), the Potency entry was “inactive”.

As for `COc1ccc(C2=NOC(C(=O)NCc3ccco3)C2)cc1OC` (configuration not stated), the Potency is 4.61 µM (active).

As for `CC(/C=N/NC(=O)c1ccncc1)=C\c1ccco1`, the Potency entry was “inactive”.

Take `CC(C)(O)C(=O)NN(C(=O)c1ccccc1)c1cccc(Br)c1`: the Potency entry was “inactive”.

For `CC1C(=O)N(Cc2ccccc2)c2ccccc2N1C(=O)c1ccccc1` (configuration not stated), the Potency result was “inactive”.

In the case of `COc1ccc(Nc2oc(-c3ccccc3Cl)nc2C#N)cc1`, the Potency was 2.59 µM (active).

As to `C/C=C/c1ccc(OCC(=O)NNC(=O)CN(C)S(=O)(=O)c2ccc(C)cc2)c(OC)c1`, the Potency entry is “inactive”.

On to `COc1ccc(OC)c(/C=C/C(=O)OCC(=O)Nc2ccc3c(c2)OCCO3)c1`, for which the Potency was 20.6 µM (active).

`C=CCNC(=O)c1cc2nc(C3CC3)cc(C(F)F)n2n1`: the Potency result was “inactive”.

With `O=C1C=C(NS(=O)(=O)c2ccccc2)C(=O)c2ccccc21`, the Potency result was “inactive”.

On to `Cn1c(CNC(=O)c2ccco2)nnc1SCC(=O)N1CCN(c2ccccc2)CC1`, for which the Potency entry is “inactive”.

As to `Cc1cc(C)c2nc(N3CCCC3)c(C#N)cc2c1`, the Potency entry was “inactive”.

Consider `CCOc1ccccc1Nc1nnc(SCc2ccc(C(=O)OC)o2)s1`, for which the Potency is 18.4 µM (active).

In the case of `O=C1N[C@H](Cc2c[nH]c3ccccc23)COC(=O)[C@H](Cc2ccc(F)cc2)C/C=C\C[C@H]1CC(=O)N(CCO)Cc1ccccc1`, the Potency result is “inactive”.

Turning to `Cn1c(SCC(=O)Nc2nccs2)nnc1-c1cccnc1`, the Potency result is “inactive”.

Turning to `O=C(NCC1CCCO1)c1cc(-c2ccccc2)nc2ccccc12` (configuration not stated), the Potency result was “inactive”.

For `COC(=O)c1ccc(COc2ccc(/C=C/C(=O)c3ccc(OC)c(CSCC(=O)O)c3)cc2OC)cc1`, the Potency is 2.91 µM (active).

Regarding `COc1ccc(S(=O)(=O)N2C[C@H]3CON(C)[C@H]3C[C@H]2c2cccc(Br)c2)cc1`, the Potency entry was “inactive”.

As for `CSc1ncccc1C(=O)NC1CCCCCC1`, the Potency entry is “inactive”.

With `COc1ccc(S(=O)(=O)N2CCOCC2)cc1NC(=O)Cc1coc2cc(C)ccc12`, the Potency result was “inactive”.

With `O=[N+]([O-])c1ccc(COc2ccccc2CN2CCOCC2)cc1`, the Potency entry was “inactive”.

With `COc1cccc(NC(=O)CN(C)C(=O)/C=C/c2cn(-c3ccccc3)nc2-c2cccs2)c1`, the Potency entry is “inactive”.

As to `CCOc1ccc(C(=O)NCC(=O)N2CCN(c3ccc(C(F)(F)F)cn3)CC2)cc1`, the Potency result was “inactive”.

In the case of `Cc1cccc(-n2ncc(Cl)c(Cl)c2=O)c1`, the Potency was 3.26 µM (active).

On to `Nc1ncnc2c1ncn2[C@@H]1O[C@H](CNCc2cccn2-c2nccs2)[C@@H](O)[C@H]1O`, for which the Potency entry was “inactive”.

In the case of `Cc1nc(-c2ccccc2)sc1C(=O)/C=C/N(C)C`, the Potency entry was “inactive”.

As to `Cc1ccc(OC(=O)c2cc3ccccc3o2)cc1`, the Potency result was “inactive”.

Regarding `COc1ccc(S(=O)(=O)Nc2cccc3c2O[C@H](CN(C)S(=O)(=O)c2ccc(OC)cc2)[C@@H](C)CN([C@H](C)CO)C3=O)cc1`, the Potency result is “inactive”.

Regarding `Cc1nc2ccc(N)nc2nc1C`, the Potency entry is “inactive”.

`CCOC(=O)C(=CNc1cccc(C)n1)C(=O)OCC`: the Potency entry was “inactive”.

For the compound `NC(=O)c1ccc(N2CCCC2)nc1`, the Potency result is “inactive”.

`COc1ccccc1C1=CC(=O)CCC1`: the Potency result was “inactive”.

With `CCOC(=O)C1CCN(C(=O)c2cccc(S(=O)(=O)N(CC)c3ccccc3)c2)CC1`, the Potency result was “inactive”.

Regarding `COc1cc(C(=O)NCC2(c3ccccc3)CCCC2)ccc1OC(C)C`, the Potency entry is “inactive”.

Take `CCN(C(=O)COC(=O)CCC(=O)c1cccs1)C1CCCCC1`: the Potency result was “inactive”.

As for `O=C(CSc1nc2[nH]c(=O)[nH]c(=O)c2s1)Nc1cccc(F)c1`, the Potency result is “inactive”.

In the case of `O=C(CN1CCN(C2CCS(=O)(=O)C2)CC1)N1N=C(c2ccc(Cl)cc2)CC1c1ccco1` (configuration not stated), the Potency result is “inactive”.

For `O=C(CSc1cccc[n+]1[O-])c1ccc(-c2ccccc2)cc1`, the Potency is 8.2 µM (active).

Take `O=C(CSc1ccccc1)Nc1cc(Cl)ccc1Oc1ccccc1`: the Potency result is “inactive”.

Turning to `COC1=NC2=NCCN2C(OC)=N1`, the Potency result is “inactive”.

Regarding `COc1ccc(OCCNC(=O)c2cc(C3CC3)nc3c2cnn3C(C)C)cc1`, the Potency entry was “inactive”.

Turning to `O=C(Nc1cccc(C(F)(F)F)c1)c1cc(Br)cc(Br)c1O`, the Potency is 4.73 µM (active).

As for `C=CCO/N=C(\C)c1c(O)c(C)c(-c2ccccc2)n(-c2ccccc2)c1=O`, the Potency entry is “inactive”.

Turning to `CC(=O)Nc1ccc(S(=O)(=O)Nc2ccc(N3CCCCC3)cc2)cc1`, the Potency entry is “inactive”.

For `O=C(NCc1ccccc1)C1=C[C@@H](c2ccccc2)C[C@@H](OCCCCO)O1`, the Potency was 16.4 µM (active).

Turning to `Nc1cc(=O)n(Cc2ccccc2)c(=O)n1Cc1ccccc1`, the Potency entry is “inactive”.

In the case of `O=C(NCCN1CCOCC1)c1ccc(/C=C2\Sc3ccccc3N(Cc3ccc(F)cc3)C2=O)cc1`, the Potency was 18.4 µM (active).

In the case of `Nn1c(SCC(=O)NC2CCCc3ccccc32)nnc1C1CC1` (configuration not stated), the Potency result is “inactive”.

Take `CCOC(=O)/C=c1\s/c(=C\c2ccc(C#N)cc2)c(=O)n1CC(=O)Nc1cccc(C)c1C`: the Potency is 2.91 µM (active).

As for `OCCCNc1nc(-c2ccccc2)c2cc(Cl)ccc2n1`, the Potency is 8.2 µM (active).

On to `CCC(=O)Nc1ccc(C(=O)Nc2cccc(OC)c2)cc1`, for which the Potency result was “inactive”.

For `COc1ccc(S(=O)(=O)N2CCOCC2)cc1NC(=O)c1ccc(OCC(C)C)c(OC)c1`, the Potency result is “inactive”.

With `Cc1ccccc1-c1ccc(Nc2ccc(C(=O)N3CCOCC3)cc2)nn1`, the Potency result was “inactive”.
